High-throughput results as filed in PubChem BioAssay.
nsP2pro inh = blocks chikungunya virus nsP2 protease peptide cleavage. Q8JUX6. FRET peptide cleavage, nsP2pro, fluorescence 1 h. Potency, µM (highest dose often 24.9 µM), inactives show at the top dose activity change, negative = inhibition, actives largely listed as inhibitors. 31,000 compounds, 1.1% hits; calls by dose curve; note: nearly all actives have a fitted effect of over 60% in size
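Recombinant nsP2pro (150 nM) was preincubated with compound 15 min at room temperature in 10 mM Tris-HCl pH 8.0, 0.01% Tween 20. Peptide 2 FRET substrate (2.5 uM) was then added and fluorescence read after 1 h. Seven-point series, up to 25 uM.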
* marks the source's active call; other numbers are inactive results; i = inactive; ! = repeats disagree; [ ] = another dose, or the depositor's remark. This excerpt belongs to a sample that is enriched for hits. % is set by controls: 0 for no effect and ±100 for the full control effect; potency is the fitted concentration of half-maximal effect.

SMILES	nsP2pro inh
COCC1CN(Cc2ccc(OC)cc2)CC12CCNCC2 (configuration not stated)	1.9%
COc1ccc(CCNC(=O)C(C)C2CCOCC2)cc1OC (configuration not stated)	-1.1%
CC1=C(C(=O)O)/C(=C\CO[C@@H]2O[C@H](CO)[C@@H](O)[C@H](O)[C@H]2O)C(OC(=O)/C=C\c2ccc(O)cc2)C1 (some centres not stated)	0.0242µM*
Brc1ccc(-c2ccc(C3Nc4cccc5cccc(c45)N3)o2)cc1	-16.8%
CN1CCc2cc(Nc3ncc(C4CC4)c(NCCCNC(=O)C4CCC4)n3)ccc2C1	-8.3%
Cc1ncc(CCCN(C)C)cc1Nc1ncc2c(n1)-c1ccc(C(F)(F)F)cc1NC(=S)C2	82.9%
Cc1cccc(-c2cc(-c3ccccc3)nc(SCC(=O)Nc3ccccc3)c2C#N)c1	-9.0%
O=C(c1ccc(Cl)nc1)N1CCC(C(=O)N2CCC(N3CCCC3=O)CC2)CC1	-11.2%
C/C=C/c1cc(OC)c2c(c1)[C@@H](C)[C@@H](c1ccc(O)c(OC)c1)O2	10.5%
O=C(NCc1ccnc2[nH]ccc12)c1cncc(Br)c1	-23.6%[39.2 µM]
CC(C)=CCC1C(=O)N(c2ccccc2)N(c2ccccc2)C1=O	-4.3%
CC(CCc1ccc(O)cc1)NCC(O)c1ccc(O)cc1 (configuration not stated)	0.6%
CCn1c(=O)c2cc(C(N)=O)c(N)nc2n(C2CC2)c1=O	15.1%
CN1C[C@H](NC(=O)c2cnccn2)CCC[C@@H](C(=O)NCc2cc(F)cc(F)c2)CC1=O	22.8%
COc1ccc(C(=O)n2nc(-c3ccco3)nc2NCc2cccs2)cc1OC	12.6µM*
C=C1C(=O)OC2/C=C(\COO)CC/C=C(\COC(C)=O)CC(OC(=O)C(C)CC)C12 (configuration not stated)	3.0%[10 µM]
C/C(=C1\CCOC(=O)S1)N(C=O)Cc1cnc(C)nc1N	5.2%
N#Cc1ccc(O[C@@H]2COCC[C@H]2NC(=O)Cn2nnnc2N)cc1	1.7%
COc1ccc2nc(S(=O)Cc3ncc(C)c(OC)c3C)[nH]c2c1 (configuration not stated)	10µM*!
CCOc1ccccc1NC(=O)Cn1c(=O)n(Cc2ccco2)c(=O)c2cccnc21	-8.3%
COc1cc(CC(=O)O)ccc1O	-21.8%
CCN(CCc1cn(C)cn1)c1ncnc2ccc(-c3ccc4c(c3)OCO4)cc12	i
O=C(NC1CCCCC1)N1Cc2[nH]cnc2C[C@H]1c1nc(-c2ccccc2)no1	30.9%[39.2 µM]
CC1=CC(=O)C2C(C)(C)CCCC2(C)C12CCC1(COC(=O)C1)O2 (configuration not stated)	12.0%
Cc1ccc(-c2cc(C(=O)Nc3ccccc3Cl)c3ccccc3n2)cc1C	4.2%
SMILES	nsP2pro inh
COc1ccc(NC(=O)N[C@@H]2C=C[C@@H](c3c(C)nn(CCC#N)c3C)C2)cc1	12.6µM*
COc1ccc(NC(=S)N2CCN(c3cccc(C(F)(F)F)c3)CC2)nc1	-12.7%
O=C(CCc1nc2ccccc2s1)N[C@@H]1CCOC[C@H]1OCCO	i
O=C(O)/C(S)=C/c1c[nH]c2ccc(F)cc12	11.1µM*
COCC1CN(C)CC12CCN(Cc1cccnc1)CC2 (configuration not stated)	4.2%
Cn1ccnc1-c1ccc(N2CCCC(CO)(CCOc3ccccc3)C2)nn1 (configuration not stated)	i
COc1ccc(-c2ncc(CN3CCCC4(C3)CN(C)C(=O)O4)cn2)cc1 (configuration not stated)	-7.8%
Cc1cc(-c2ccc(N=Nc3ccc4c(S(=O)(=O)O)cc(S(=O)(=O)O)c(N)c4c3O)c(C)c2)ccc1N=Nc1ccc2c(S(=O)(=O)O)cc(S(=O)(=O)O)c(N)c2c1O	12.4µM*
Fc1cccc(Br)c1NC1=NCCN1	-3.0%
CN1CC(=O)N(C2CCCNCC2)Cc2c1ncnc2N1CCCC1CO (configuration not stated)	-29.0%
Cc1cc(C)nc(NC(=S)N2CCN(c3cc(C(F)(F)F)nc4ccc(C(F)(F)F)cc34)CC2)c1	i
N#Cc1ccc(-c2ccc(NC(=O)Nc3ccc(-c4ccnc5nc[nH]c45)cc3)cc2)cc1	121.3%
O=C(c1ccc(F)cc1)N1C[C@@H]2C[C@H](C1)c1ccc(NS(=O)(=O)Cc3ccccc3)c(=O)n1C2	12.6µM*
S=C(Nc1ccc(Cl)c(Cl)c1)Nc1nnc(-c2ccncc2)o1	-9.0%
Cc1onc(-c2c(F)cccc2Cl)c1C(=O)N[C@@H]1C(=O)N2[C@@H]1SC(C)(C)[C@H]2C(=O)O	-3.9%
O=C(O)c1ccc(-c2ccc3ncnc(NCc4cccs4)c3c2)o1	i
Cc1nn(-c2ccccn2)c(C)c1[C@@H]1C=C[C@@H](NC(=O)CCC(=O)O)C1	2.9%[39.2 µM]
